Data taken from PubChem BioAssay (NCATS).
Results filed as inconclusive are left out. Activity calls are given as the source filed them. Unless noted, calls follow the shape of the dose curve; as a rule, active = well fitted curve in the direction sought with a large enough effect; inconclusive = small, poorly fitted or top-dose-only effect, or another doubt; inactive = no such curve, though single readings can be large; an effect the other way counts as inactive or inconclusive.

What was measured:
[1] = biological target: Lysosomal acid glucosylceramidase (Homo sapiens) (UniProt P04062); test: Glucocerebrosidase-p2 (AID 348; in the data active = potency below about 10 µM; also: potency is read from the fitted curve at half-maximal effect); details: purified GBA, blue fluorogenic substrate, 40 min
Chain of Lysosomal acid glucosylceramidase (Homo sapiens) (P04062 whole entry, looked up): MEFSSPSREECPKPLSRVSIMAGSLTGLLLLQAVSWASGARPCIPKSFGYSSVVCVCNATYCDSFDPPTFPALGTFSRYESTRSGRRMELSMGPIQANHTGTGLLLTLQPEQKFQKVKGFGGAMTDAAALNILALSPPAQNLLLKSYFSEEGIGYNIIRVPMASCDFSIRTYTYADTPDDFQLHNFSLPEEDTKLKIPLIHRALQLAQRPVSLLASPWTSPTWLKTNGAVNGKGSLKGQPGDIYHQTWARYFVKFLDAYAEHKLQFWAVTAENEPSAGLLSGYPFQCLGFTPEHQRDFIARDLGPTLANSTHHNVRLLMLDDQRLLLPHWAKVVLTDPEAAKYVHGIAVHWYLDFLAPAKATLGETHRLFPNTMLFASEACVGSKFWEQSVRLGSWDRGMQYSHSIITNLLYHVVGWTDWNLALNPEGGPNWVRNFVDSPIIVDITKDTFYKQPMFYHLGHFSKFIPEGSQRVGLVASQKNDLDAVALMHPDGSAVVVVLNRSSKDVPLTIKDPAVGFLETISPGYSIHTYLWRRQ
In short: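 Normal human glucocerebrosidase (0.2 nM) with blue fluorogenic substrate (80 uM final) in citrate/phosphate pH 5.9 with 10mM sodium taurocholate, 0.01% tween-20; 40 min RT, NaOH/glycine stop; fluorescence Ex 365/Em 440; AC50 from a titration from 0.6 nM upwards.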

[2] = AP1 Signaling Pathway (AID 357; active = well fitted curve in either direction with a large enough effect, not every such curve was filed as active;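 also: ME-180 reporter cells stimulated with EGF at its EC50 level; % is scaled to controls: 0 for no effect and ±100 for the full control effect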); details: ME-180 AP-1-bla reporter, EGF-induced, beta-lactamase ratio, 5 h; at 7.69 µM (top of the series) unless noted
In short: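 Beta-lactamase reporter under AP-1 response element, ME-180 background. Stimulus: EC50 EGF. Compound exposure 5 h, 37 °C. Detection: CCF4, 2.5 h RT, 460/530 nm. Values: AC50 from titration.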

[3] = biological target: Cytochrome P450 1A2 (Homo sapiens) (UniProt P05177); test: p450-cyp1a2 (AID 410; calls by dose curve; also: potency is read from the fitted curve at half-maximal effect); details: recombinant CYP1A2, luciferin-ME demethylation, luminescence; series mostly up to 57 µM
Chain of Cytochrome P450 1A2 (Homo sapiens) (P05177 whole entry, looked up): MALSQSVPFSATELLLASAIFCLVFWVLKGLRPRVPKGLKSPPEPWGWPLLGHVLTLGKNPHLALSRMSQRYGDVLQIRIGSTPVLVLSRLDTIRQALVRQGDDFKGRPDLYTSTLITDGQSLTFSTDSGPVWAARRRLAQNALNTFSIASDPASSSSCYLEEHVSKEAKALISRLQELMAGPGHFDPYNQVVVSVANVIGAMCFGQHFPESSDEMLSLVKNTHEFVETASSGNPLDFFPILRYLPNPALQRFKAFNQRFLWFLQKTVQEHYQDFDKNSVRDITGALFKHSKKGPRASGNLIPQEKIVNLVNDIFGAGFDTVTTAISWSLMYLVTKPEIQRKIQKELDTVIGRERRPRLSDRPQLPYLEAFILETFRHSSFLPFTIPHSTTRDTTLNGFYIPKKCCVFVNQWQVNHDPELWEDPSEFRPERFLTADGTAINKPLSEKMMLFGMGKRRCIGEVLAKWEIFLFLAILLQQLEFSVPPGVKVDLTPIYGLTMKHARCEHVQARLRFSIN
In short: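 O-Demethylation of luciferin 6' methyl ether by human CYP1A2 is monitored as luciferase luminescence. Substrate sits at Km (100uM); enzyme is 20nM. Values are scaled to 57 uM furafylline as maximal inhibition.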

[4] = Stat Signaling Pathway (AID 446; active = well fitted curve in either direction with a large enough effect, not every such curve was filed as active;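 also: ME-180 cervical cancer cells given 40 pM IL-6 alongside compound; SIE-controlled beta-lactamase reporter measured as 460/530 nm FRET emission ratio; % is scaled to controls: 0 for no effect and ±100 for the full control effect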); details: ME-180 (cervical carcinoma) SIE beta-lactamase reporter, IL-6 stimulated, 5 h; at 7.69 µM (top of the series) unless noted
In short: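 Overnight-plated ME-180 cells bearing a STAT Inducible Element beta-lactamase reporter; 5 h co-exposure to compound and 40 pM IL-6; values normalized to 300 pM IL-6 and 125 nM JAK inhibitor controls.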

[5] = biological target: Glucocorticoid receptor (Homo sapiens) (UniProt P04150); test: GR-GFP Redistribution (AID 450;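 active = compounds whose dose series gives a full or clear partial fitted curve of increased nuclear translocation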; also: potency is read from the fitted curve at half-maximal effect); details: U2OS GR-GFP nuclear translocation, laser cytometry, 2 h
Chain of Glucocorticoid receptor (Homo sapiens) (P04150 whole entry, looked up, the tested form may be a part): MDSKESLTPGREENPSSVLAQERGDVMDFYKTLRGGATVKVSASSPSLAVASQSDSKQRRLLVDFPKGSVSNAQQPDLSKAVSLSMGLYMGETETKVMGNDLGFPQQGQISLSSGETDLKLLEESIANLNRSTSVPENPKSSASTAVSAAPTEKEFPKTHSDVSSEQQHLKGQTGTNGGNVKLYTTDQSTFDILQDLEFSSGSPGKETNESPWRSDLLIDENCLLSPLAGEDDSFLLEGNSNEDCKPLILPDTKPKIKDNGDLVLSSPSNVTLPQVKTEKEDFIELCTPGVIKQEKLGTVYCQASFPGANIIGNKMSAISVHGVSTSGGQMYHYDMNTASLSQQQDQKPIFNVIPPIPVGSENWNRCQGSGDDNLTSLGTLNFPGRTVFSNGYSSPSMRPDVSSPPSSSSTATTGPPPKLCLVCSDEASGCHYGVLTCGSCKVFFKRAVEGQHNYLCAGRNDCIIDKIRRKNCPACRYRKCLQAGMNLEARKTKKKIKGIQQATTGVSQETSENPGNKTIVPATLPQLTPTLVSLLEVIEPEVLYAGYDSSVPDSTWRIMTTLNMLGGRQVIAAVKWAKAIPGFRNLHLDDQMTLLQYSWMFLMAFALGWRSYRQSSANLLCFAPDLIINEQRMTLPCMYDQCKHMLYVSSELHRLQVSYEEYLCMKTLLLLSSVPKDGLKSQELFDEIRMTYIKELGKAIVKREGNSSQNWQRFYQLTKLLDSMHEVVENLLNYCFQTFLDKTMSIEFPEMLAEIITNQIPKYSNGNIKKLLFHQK

[6] = biological target: Glucocorticoid receptor (Homo sapiens) (UniProt P04150); test: GR-EFC Redistribution (AID 451; calls by dose curve; also: potency is read from the fitted curve at half-maximal effect); details: CHO-K1 GR-EFC translocation, beta-gal luminescence, 2 h
In short: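 Translocation of GR-ED fusion to nuclear EA restores b-gal, read by luminescence after 1 h room-temperature detection. Engineered CHO-K1 biosensor cells, 1,000/well, exposed 2 h at 37 C to titrations up to 46 uM final.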

[7] = biological target: Mitogen-activated protein kinase 10 (Mus musculus) (UniProt Q61831); test: JNK3 AlphaScreen Assay (AID 530; active = well fitted curve in either direction with a large enough effect, not every such curve was filed as active;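 also: kinase came from lysate of stimulated human HepG2 cells; signal reports phosphorylation of biotinylated GST-cJun 1-79 at Ser73 with 10 µM ATP; % is scaled to controls: 0 for no effect and ±100 for the full control effect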); details: JNK3 lysate, c-Jun phosphorylation; series mostly up to 57.1 µM
In short: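 qHTS titrations with 15 min compound pre-incubation before adding ATP (10 uM final). Read-out: AlphaScreen of Ser73-phosphorylated biotin-GST-cJun using HepG2 lysate JNK3 activated by IL-1β and TNFα.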

[8] = biological target: 3',5'-cyclic-AMP phosphodiesterase 4B (Homo sapiens) (UniProt Q07343); test: qHTS Assay for Inhibitors of PDE-IV (AID 607; active = well fitted activation curve with a large enough effect in the main read-out, with a control signal flat, not every such curve was filed as active; also: % of control where 0% means no effect); details: HEK293 ACTOne CNG channel cells, membrane potential fluorescence; series mostly up to 22.9 µM
Chain of 3',5'-cyclic-AMP phosphodiesterase 4B (Homo sapiens) (Q07343 whole entry, looked up): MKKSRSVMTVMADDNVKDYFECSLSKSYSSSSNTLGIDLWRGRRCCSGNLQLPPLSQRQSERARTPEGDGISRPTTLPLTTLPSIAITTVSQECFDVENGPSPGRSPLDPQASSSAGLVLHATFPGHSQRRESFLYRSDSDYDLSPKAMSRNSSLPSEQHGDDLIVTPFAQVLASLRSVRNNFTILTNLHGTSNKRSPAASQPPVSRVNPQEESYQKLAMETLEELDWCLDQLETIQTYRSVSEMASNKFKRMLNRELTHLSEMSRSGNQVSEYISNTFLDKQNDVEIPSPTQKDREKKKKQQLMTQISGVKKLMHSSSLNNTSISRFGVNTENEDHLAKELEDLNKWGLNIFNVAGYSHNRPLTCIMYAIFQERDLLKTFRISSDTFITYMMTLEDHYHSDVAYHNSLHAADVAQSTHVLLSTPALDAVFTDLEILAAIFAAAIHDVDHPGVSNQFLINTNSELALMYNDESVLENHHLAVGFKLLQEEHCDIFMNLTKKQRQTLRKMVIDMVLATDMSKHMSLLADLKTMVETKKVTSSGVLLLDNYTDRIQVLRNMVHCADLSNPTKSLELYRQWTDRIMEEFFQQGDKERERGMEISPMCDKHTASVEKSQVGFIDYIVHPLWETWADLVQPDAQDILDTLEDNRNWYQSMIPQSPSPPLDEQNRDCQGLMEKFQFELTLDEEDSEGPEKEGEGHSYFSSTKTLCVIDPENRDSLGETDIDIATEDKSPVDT
In short: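 Live HEK293 cells with a modified cyclic nucleotide-gated (CNG) channel report intracellular cAMP via membrane-potential dye fluorescence (ex 535/em 590 nm). Endogenous PDE-IV was targeted. Compounds were tested at up to 22.9 uM final; RO 20-1724 100 uM served as control.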

[9] = biological target: Cytochrome P450 3A4 (Homo sapiens) (UniProt P08684); test: qHTS Assay for Activators of Cytochrome P450 3A4 (AID 885); details: recombinant CYP3A4, Luciferin-PPXE luminescence, 60 min; series mostly up to 57.1 µM; also: nearly all actives have a fitted effect of over 65% in size
Chain of Cytochrome P450 3A4 (Homo sapiens) (P08684 whole entry, looked up): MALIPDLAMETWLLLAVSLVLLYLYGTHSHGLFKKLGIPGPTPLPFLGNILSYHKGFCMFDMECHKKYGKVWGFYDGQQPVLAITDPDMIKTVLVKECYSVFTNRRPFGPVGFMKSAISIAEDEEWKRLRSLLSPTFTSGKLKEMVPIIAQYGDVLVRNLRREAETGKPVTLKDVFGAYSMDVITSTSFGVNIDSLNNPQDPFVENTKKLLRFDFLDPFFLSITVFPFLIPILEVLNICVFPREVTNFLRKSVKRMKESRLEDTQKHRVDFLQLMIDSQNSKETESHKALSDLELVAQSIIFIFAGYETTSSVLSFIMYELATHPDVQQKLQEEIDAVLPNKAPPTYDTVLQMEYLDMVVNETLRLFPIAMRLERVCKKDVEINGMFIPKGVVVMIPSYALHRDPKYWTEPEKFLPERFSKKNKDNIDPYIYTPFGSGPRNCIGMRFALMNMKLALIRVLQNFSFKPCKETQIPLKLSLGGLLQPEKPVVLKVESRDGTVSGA
In short: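 Using 20nM recombinant human CYP3A4 in potassium phosphate (200mM), substrate Luciferin-PPXE at 25uM, luminescent luciferin detection followed a 60-min RT NADPH reaction; data scaled to 57 uM ketoconazole.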

[10] = qHTS Assay for Lipid Storage Modulators (AID 1519; calls by dose curve); details: Drosophila S3 cells, BODIPY lipid droplet/cell ratio, laser cytometry, cells loaded with oleic acid; for activity change, negative = inhibition: at 57.5 µM (top of the series)
In short: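 Cells seeded at 5,000 per well were treated with compounds over a concentration series and loaded with oleic acid (400 uM, as added). Lipid droplet fluorescence (488 nm excitation, 500-530 nm channel) was read by laser-scanning cytometry and normalized to 20 uM Triacsin C.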

[11] = biological target: Dual specificity protein kinase CLK4 (Homo sapiens) (UniProt Q9HAZ1); test: qHTS Assay for Inhibitors of CDC-like Kinase 4 (ADP-FP Assay) (AID 1795); details: Transcreener ADP fluorescence polarization; series mostly up to 50 µM;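 also: recombinant human CLK4 phosphorylating RS repeat peptide at 1 µM ATP; % is scaled to controls: 0 for no effect and ±100 for the full control effect; nearly all actives have a fitted effect of over 60% in size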
Chain of Dual specificity protein kinase CLK4 (Homo sapiens) (Q9HAZ1 whole entry, looked up): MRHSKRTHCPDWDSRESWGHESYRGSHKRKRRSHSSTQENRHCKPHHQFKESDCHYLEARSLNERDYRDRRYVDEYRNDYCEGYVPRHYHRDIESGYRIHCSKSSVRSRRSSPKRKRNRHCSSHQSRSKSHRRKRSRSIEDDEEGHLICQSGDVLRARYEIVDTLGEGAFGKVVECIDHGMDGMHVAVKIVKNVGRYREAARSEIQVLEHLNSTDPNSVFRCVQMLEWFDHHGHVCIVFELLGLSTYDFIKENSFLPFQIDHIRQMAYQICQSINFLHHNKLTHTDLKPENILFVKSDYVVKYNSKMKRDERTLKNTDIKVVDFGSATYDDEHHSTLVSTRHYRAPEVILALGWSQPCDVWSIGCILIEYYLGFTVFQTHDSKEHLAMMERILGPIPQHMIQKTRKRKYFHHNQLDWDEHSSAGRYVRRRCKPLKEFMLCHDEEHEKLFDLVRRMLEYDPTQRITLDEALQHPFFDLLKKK
In short: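 Recombinant Clk4 (6.25 nM) phosphorylated 100 uM RS repeat peptide with 1 uM ATP in 25 mM Tris pH 7.5, 10 mM MgCl2, 0.5 mM EGTA, 2.5 mM DTT, 0.01% Triton X-100 for 1 h. ADP was detected by Transcreener ADP2 competitive fluorescence polarization after 30 min at room temperature.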

[12] = biological target: Ubiquitin carboxyl-terminal hydrolase 1 (Homo sapiens) (UniProt O94782); test: Inhibitors of USP1/UAF1: Pilot qHTS (AID 504865); details: purified USP1/UAF1, Ub-rhodamine cleavage fluorescence; series mostly up to 54.9 µM;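 also: rhodamine fluorescence freed from ubiquitin-rhodamine substrate followed over time; top concentration of the series differs between compounds; % is scaled to controls: 0 for no effect and ±100 for the full control effect; nearly all actives have a fitted effect of over 35% in size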
Chain of Ubiquitin carboxyl-terminal hydrolase 1 (Homo sapiens) (O94782 whole entry, looked up): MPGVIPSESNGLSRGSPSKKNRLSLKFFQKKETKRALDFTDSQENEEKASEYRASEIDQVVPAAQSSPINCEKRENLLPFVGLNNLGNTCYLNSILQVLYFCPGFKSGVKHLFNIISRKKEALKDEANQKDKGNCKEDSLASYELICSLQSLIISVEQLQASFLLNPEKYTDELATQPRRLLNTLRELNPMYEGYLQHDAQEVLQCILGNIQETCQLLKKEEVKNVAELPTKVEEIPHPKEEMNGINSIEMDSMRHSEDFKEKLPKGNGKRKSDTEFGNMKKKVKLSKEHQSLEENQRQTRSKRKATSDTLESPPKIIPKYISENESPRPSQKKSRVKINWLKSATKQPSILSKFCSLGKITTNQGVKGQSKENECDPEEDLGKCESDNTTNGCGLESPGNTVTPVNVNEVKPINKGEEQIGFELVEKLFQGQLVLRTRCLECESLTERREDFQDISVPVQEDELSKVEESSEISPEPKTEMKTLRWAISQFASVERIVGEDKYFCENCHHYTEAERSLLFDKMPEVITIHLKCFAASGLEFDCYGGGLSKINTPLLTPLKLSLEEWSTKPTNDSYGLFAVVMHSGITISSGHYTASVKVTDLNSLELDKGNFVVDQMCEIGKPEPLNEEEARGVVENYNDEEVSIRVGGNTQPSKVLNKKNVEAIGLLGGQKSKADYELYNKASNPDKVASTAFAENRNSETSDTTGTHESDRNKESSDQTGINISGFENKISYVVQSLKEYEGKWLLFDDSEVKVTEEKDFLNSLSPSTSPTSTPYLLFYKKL
In short: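 USP1/UAF1 complex at 1 nM preincubated 15 min at room temperature with compound, then Ub-Rho substrate added at 150 nM final. Fluorescence (480/540 nm) read kinetically in 50 mM HEPES pH 7.8, 0.5 mM EDTA, 1 mM TCEP, 0.1 mg/ml BSA, 0.01% Tween-20.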

[13] = Primary qHTS for small molecule stabilizers of the endoplasmic reticulum resident proteome: Secreted ER Calcium Modulated Protein (SERCaMP) assay (AID 1508630); details: SH-SY5Y GLuc-SERCaMP (Gaussia luciferase released on ER calcium loss) secretion, thapsigargin, luminescence; series mostly up to 38.4 µM; also: % is scaled to controls: 0 for no effect and ±100 for the full control effect
In short: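 The SH-SY5Y reporter protocol was run at 3 concentrations up to 38.3 uM (primary) or 11 concentrations (follow-up): 16 h compound, 100 nM thapsigargin for 4 h, then extracellular luciferase luminescence.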

[14] = NFAT Signaling Pathway (AID 444; active = well fitted curve in either direction with a large enough effect, not every such curve was filed as active); details: Jurkat NFAT-bla M1, carbachol, beta-lactamase ratio, 5 h; at 7.69 µM (top of the series) unless noted
In short: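 Read-out: CCF4 FRET ratio (460 nm/530 nm) after 1 h RT dye loading, used for %activity and AC50 from titration series. Cells: Jurkat NFAT-β-lactamase/M1 line, treated with compound plus 1 uM carbachol for 5 h, 37 °C.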

[15] = biological target: Cytochrome P450 2C9 (Homo sapiens) (UniProt P11712); test: qHTS Assay for Inhibitors and Substrates of Cytochrome P450 2C9 (AID 883); details: recombinant CYP2C9, luciferin-H luminescence, 60 min; series mostly up to 57.1 µM; also: % is scaled to controls: 0 for no effect and ±100 for the full control effect; nearly all actives have a fitted effect of over 60% in size
In short: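 Turnover of Luciferin-H (100uM, KM) by 10nM human CYP2C9 was measured over 60 min at 37C with NADPH regeneration; inhibitors and some substrates reduce luminescence. Data normalized to sulphaphenazole 57uM.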

[16] = biological target: Cytochrome P450 3A4 (Homo sapiens) (UniProt P08684); test: qHTS Assay for Inhibitors and Substrates of Cytochrome P450 3A4 (AID 884); details: recombinant CYP3A4, Luciferin-PPXE luminescence; series mostly up to 57.1 µM; also: potency is read from the fitted curve at half-maximal effect; nearly all actives have a fitted effect of over 50% in size
In short: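 Luminescent readout of luciferin produced by CYP3A4 (20 nM) dealkylation of Luciferin-PPXE, 25 uM (its KM). NADPH-driven reaction ran 60 min at RT after 10 min compound preincubation; data scaled to 57 uM ketoconazole as 100% inhibition.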

[17] = biological target: Cytochrome P450 2C19 (Homo sapiens) (UniProt P33261); test: qHTS Assay for Inhibitors and Substrates of Cytochrome P450 2C19 (AID 899); details: recombinant CYP2C19, luciferin-H EGE luminescence; series mostly up to 57.1 µM; also: potency is read from the fitted curve at half-maximal effect; nearly all actives have a fitted effect of over 60% in size
Chain of Cytochrome P450 2C19 (Homo sapiens) (P33261 whole entry, looked up): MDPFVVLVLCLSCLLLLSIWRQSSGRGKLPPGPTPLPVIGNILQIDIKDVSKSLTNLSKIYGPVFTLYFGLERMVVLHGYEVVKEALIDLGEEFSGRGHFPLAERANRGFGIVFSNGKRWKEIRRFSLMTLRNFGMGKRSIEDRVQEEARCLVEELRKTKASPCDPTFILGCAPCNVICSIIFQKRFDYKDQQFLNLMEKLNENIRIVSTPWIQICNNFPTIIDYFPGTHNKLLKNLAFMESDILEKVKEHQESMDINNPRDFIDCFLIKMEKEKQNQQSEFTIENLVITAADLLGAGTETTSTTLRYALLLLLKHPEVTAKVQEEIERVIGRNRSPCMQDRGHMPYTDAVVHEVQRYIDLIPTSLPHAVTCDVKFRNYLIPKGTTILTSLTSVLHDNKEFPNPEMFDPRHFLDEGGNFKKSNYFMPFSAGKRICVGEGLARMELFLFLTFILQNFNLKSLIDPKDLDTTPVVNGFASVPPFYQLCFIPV
In short: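 Reactions contain 5nM enzyme, 10uM Luciferin-H EGE (KM) and 50mM KPO4; compound preincubates 10 min at 37C, NADPH regeneration starts turnover for 60 min. Luminescence after detection reagent gives activity.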

[18] = measured here: cell count channel max response
[19] = measured here: lipid channel max response

CN(C)Cc1ccccc1-c1cc(N(C)Cc2ccco2)ncn1
19.9%: max response [10, 18]
inactive: Potency [1] > 11.4 µM | activity change, negative = inhibition [2] 4.53% | activity, negative = inhibition [4] -3.48% | Potency [5] > 46 µM | Potency [6] > 46 µM | outcome [7] | Potency [8] | Potency [9] | activity change, negative = inhibition [10] 5.32% | Potency [11] | Potency [12] | Potency [13]
active: Potency [3] 15.8 µM
23.3%: max response [10, 19]

CN(C)C(=O)c1ccc(-c2cc(NCc3cccnc3)ncn2)cc1
inactive: Potency [1] > 11.4 µM | activity change, negative = inhibition [2] 11.8% | activity change, negative = inhibition [14] 21.1% | activity, negative = inhibition [4] 21.7% | Potency [5] > 46 µM | Potency [6] > 46 µM | outcome [7] | Potency [8] | Potency [9] | activity change, negative = inhibition [10] 3.91% | Potency [12] | Potency [13]
active: Potency [3] 20 µM
22.9%: max response [10, 19]
24.7%: max response [10, 18]

COc1ccc(CNc2ncncc2-c2cccnc2)c(OC)c1
18.2%: max response [10, 18]
inactive: Potency [1] > 11.4 µM | activity change, negative = inhibition [2] 3.11% | activity change, negative = inhibition [14] 4.08% | Potency [5] > 46 µM | outcome [7] | Potency [8] | activity change, negative = inhibition [15] 26.1% [at 2.29 µM] | Potency [9] | activity change, negative = inhibition [10] 4.88% | Potency [11] | Potency [12] | Potency [13]
active: Potency [3] 3.16 µM
22.7%: max response [10, 19]

COc1ccc2[nH]cc(CCNc3ncncc3-c3c(C)noc3C)c2c1
active: Potency [3] 12.6 µM | Potency [16] 0.794 µM | Potency [17] 3.16 µM
18.3%: max response [10, 19]
inactive: Potency [1] > 11.4 µM | activity change, negative = inhibition [2] -11.4% | activity change, negative = inhibition [14] -0.0502% | activity, negative = inhibition [4] -10.2% | Potency [5] > 46 µM | outcome [7] | Potency [8] | Potency [9] | activity change, negative = inhibition [10] 7.61% | Potency [11] | Potency [13]
11.1%: max response [10, 18]

O=c1cnc2cnc(Nc3ccccc3)nc2n1Cc1ccc(F)cc1
active: Potency [3] 1 µM
inactive: Potency [1] > 11.4 µM | activity change, negative = inhibition [2] -17.4% | activity change, negative = inhibition [14] 3.72% | activity, negative = inhibition [4] -3.92% | Potency [5] > 9.22 µM | Potency [6] > 46 µM | outcome [7] | activity change, negative = inhibition [10] 6.15% | Potency [11] | Potency [12] | Potency [13]
14.4%: max response [10, 19]
9.12%: max response [10, 18]

CN(Cc1ccco1)c1ncnc2ccc(-c3ccccc3C(F)(F)F)cc12
active: Potency [3] 5.01 µM
18.1%: max response [10, 19]
20.9%: max response [10, 18]
inactive: Potency [1] > 11.4 µM | activity change, negative = inhibition [2] 4.42% | activity change, negative = inhibition [14] -18.5% | activity, negative = inhibition [4] -19.3% | Potency [5] > 46 µM | Potency [6] > 46 µM | outcome [7] | Potency [9] | activity change, negative = inhibition [10] -0.853% | Potency [11] | Potency [12] | Potency [13]
